# The list is not random: actives were taken first. Their share in the collection is about 3.2%.
# ANO1 block: blocks the mouse calcium-activated chloride channel TMEM16A; HEK293 TMEM16A/YFP iodide influx fluorescence, ionomycin; 310,000 compounds, 1.2% hits; AID 588511; Q8BHY3; normalized B-score (activity score, 25-100; higher = stronger inhibition) at 10 µM;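 active = ratio plate-corrected score three or more library SD toward inhibition, starting fluorescence score within five deviations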;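 also: score derived from kinetic fluorescence span divided by baseline fluorescence per well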
# HDAC3 inh: inhibitors of human histone deacetylase 3 | O15379 | AID 2718 | inhibition, % at 8.3 µM | 320,000 compounds, 0.15% hits | recombinant HDAC3, fluorogenic peptide/trypsin coupled, fluorescence; in the data active = inhibition above about 26%, passing the limit was not always enough; inconclusive = no clear call, values can overlap the other calls
# CHT inh: inhibits the human high affinity choline transporter | CHT-expressing cells, membrane potential dye, choline response; hits give low values | B-score at 10 µM | 310,000 compounds, 0.86% hits;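 active = B-score over 3 SD under the library average, and starting fluorescence ratio not unusually high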;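 also: choline stimulus applied at its EC90 after an EC20 pre-addition; B-score computed on integrated fluorescence ratio after choline addition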
# Target sequence (Q9GZV3 whole entry, looked up): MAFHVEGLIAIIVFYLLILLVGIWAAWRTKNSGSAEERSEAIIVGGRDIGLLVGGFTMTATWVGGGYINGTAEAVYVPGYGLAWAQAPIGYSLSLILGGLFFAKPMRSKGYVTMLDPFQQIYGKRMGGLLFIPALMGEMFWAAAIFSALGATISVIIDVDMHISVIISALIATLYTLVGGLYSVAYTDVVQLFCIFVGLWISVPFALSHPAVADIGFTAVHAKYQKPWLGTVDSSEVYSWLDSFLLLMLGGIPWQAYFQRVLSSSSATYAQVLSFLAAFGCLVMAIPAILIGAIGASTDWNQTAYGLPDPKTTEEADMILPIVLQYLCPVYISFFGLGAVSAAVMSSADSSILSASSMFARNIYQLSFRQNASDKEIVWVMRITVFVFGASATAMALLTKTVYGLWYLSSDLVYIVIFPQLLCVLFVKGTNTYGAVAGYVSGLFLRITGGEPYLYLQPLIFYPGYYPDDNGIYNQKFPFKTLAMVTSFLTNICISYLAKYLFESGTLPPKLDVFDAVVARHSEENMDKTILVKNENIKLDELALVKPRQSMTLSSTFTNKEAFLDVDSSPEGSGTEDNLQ
# PHOSPHO1 inh: inhibitors of human PHOSPHO1 phosphatase | recombinant PHOSPHO1, absorbance phosphatase assay | Q8TCT1 | inhibition, % at 13.3 µM | 290,000 compounds, 1.1% hits; in the data active = inhibition above about 60%
# ANO1 activ: activators or potentiators of mouse TMEM16A chloride channel | Q8BHY3 | HEK293 TMEM16A/YFP-H148Q/I152L, iodide quench fluorescence; hits give low values | B-score at 10 µM | 340,000 compounds, 0.3% hits;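 active = fluorescence-ratio B-score plate-corrected deviation score at least 3 library SD below zero, with starting fluorescence score within 5 deviations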;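 also: channel opened by trigger with iodide after compound preincubation; score built on the fluorescence ratio of max minus min over baseline; more negative score means more quench and so TMEM16A activation or potentiation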
# CHT PAM: allosterically activates the human high affinity choline transporter | Q9GZV3 | CHT-expressing cells, membrane potential dye, choline EC20; hits give high values; LV-AA mutant CHT in HEK293 cells | B-score at 10 µM | 310,000 compounds, 0.49% hits;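 active = initial fluorescence not abnormally high and integrated response B-score, plate-corrected, over 3 SD above library mean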
# * hit, by the source's call; i = inactive; ? = inconclusive; · = no result given.
SMILES,ANO1 block,HDAC3 inh,CHT inh,PHOSPHO1 inh,ANO1 activ,CHT PAM
O=C(Nc1ccccc1F)c1ccc(CN2CCN(c3ccccc3)CC2)cc1,i,1,i,29,i,i
O=C(Nc1ncccc1O)c1ccc(OCC2CCCO2)cc1 (stereo not drawn),i,68*,i,-31,i,i
CC(C)(C)OC(=O)NN1CC(=O)N2Cc3ccccc3C[C@@H]2C1=O,i,-5,i,·,i,i
O=C(O)c1ccc(CN2C(=O)CSC2=S)cc1,i,-2,i,71*,i,i
O=C(N/N=C/c1ccccc1)c1[nH]c2ccc(Br)cc2c1-c1ccccc1,i,-1,i,-9,i,i
Cc1cc(Cl)c(S(=O)(=O)N2CCN(c3ccc(F)cc3)CC2)cc1OCC(=O)NC1CCCCC1,25*,-1,i,5,i,i
COc1ccc(NC(=O)c2nc3nc(C)cc(C(F)F)n3n2)cc1OC,i,4,i,22,i,i
CCC(=O)c1ccc(OCC(O)CN2CCN(S(=O)(=O)c3ccc(NC(C)=O)cc3)CC2)cc1 (stereo not drawn),i,1,i,39,i,i
CC(C)CNC(=O)NC(=O)COc1c(F)c(F)cc(F)c1F,i,4,i,21,i,i
O=C(COC(=O)c1cn(-c2ccccc2)nc1-c1cccs1)NC1CC1,i,-4,i,65*,i,i
Cc1ccc(S(=O)(=O)NCC(c2ccco2)N2CCc3ccccc3C2)cc1 (stereo not drawn),25*,-7,i,·,i,i
CN(C)c1ccc(C(=S)N2CCOCC2)cc1Br,i,0,i,101*,i,i
COCCCn1c(-c2ccc(S(=O)(=O)N3CCOCC3)cc2)csc1=Nc1ccccc1,i,2,i,69*,i,i
CSc1nc(-c2ccco2)nn1C(=O)c1ccccc1,i,97*,i,23,i,i
COc1ccccc1-c1cc(C2CC2)nc(N)c1C#N,i,-9,i,-8,i,i
COc1ccccc1-c1cc(C(=O)N2CCc3ccccc3C2)c2ccccc2n1,100*,3,i,4,·,i
COc1cc2c(cc1OC)CN(C(=O)COc1ccccc1C#N)CC2,i,-13,i,20,i,i
CCCCCCCCCCn1c2c(c(=N)c3c1CCC3)CCC2,100*,3,i,30,i,16*
Nc1nc2c(s1)CCc1ccccc1-2,i,-3,i,10,i,i
CCOC(=O)c1c(N)sc(=S)c2c1CCC2,i,5,i,60*,i,i
CN1CCc2nc3sc(C(=O)C45CC6CC(CC(C6)C4)C5)c(N)c3cc2C1,i,5,i,81*,i,i
Cc1ccc(-c2csc3ncnc(N4CCN(Cc5ccccc5)CC4)c23)cc1,i,-1,i,45,i,i
C=CCN(C(=O)Cn1nnc2ccccc21)C(C(=O)NCCOC)c1ccc(OC)cc1OC (stereo not drawn),i,4,i,11,-6*,i
COc1ccc(-c2noc(CCN3C(=O)c4ccccc4C3=O)n2)cc1OC,i,-6,i,6,i,i
CCCCc1nc2cc(C(=O)N3CCCCC3CC(=O)OCC)ccc2o1 (stereo not drawn),i,0,i,28,i,i
SMILES,ANO1 block,HDAC3 inh,CHT inh,PHOSPHO1 inh,ANO1 activ,CHT PAM
COC(=O)CCC(=O)NC(=S)Nc1sc(C)c(C)c1C(N)=O,i,3,i,10,i,i
O=C(CSc1nnnn1C1CCCC1)NCc1ccccc1,i,-4,i,20,i,i
CCN(C(=O)COC(=O)c1cc(-c2cccs2)nc2ccccc12)C1CCS(=O)(=O)C1 (stereo not drawn),i,-26,i,63*,i,i
Cn1c(SCc2nc(-c3ccccc3)no2)nnc1-c1cccs1,i,3,i,-7,i,i
N#CCCN1CCN(C(=S)c2ccc(-c3cc(Cl)ccc3Cl)o2)CC1,i,1,i,74*,i,i
COc1ccccc1C(=O)NC(CCSC)C(=O)OCC(=O)NC(=O)NCc1ccco1 (stereo not drawn),i,-1,i,33,-24*,i
CSCCC(NC(=O)/C(=C/c1ccc(F)cc1)NC(C)=O)C(=O)O (stereo not drawn),i,-3,i,47,i,i
CC1CCC(=O)N(CCOc2ccccc2)CC1 (stereo not drawn),i,1,i,-30,i,i
O=C1c2ccccc2C(=O)N1CCc1nc(-c2ccccn2)no1,25*,4,i,-45,i,i
CCCCCCCc1nc2c(=O)n(C)c3ccccc3c2o1,i,9,i,63*,i,i
CN(C)CCCn1c(=S)[nH]c2ccccc2c1=O,i,-7,i,12,i,i
CC1(C)SC2c3ccccc3C(=O)N2[C@@H]1C(=O)NC1CCCC1 (stereo partly drawn),i,?,i,18,i,i
COc1ccc(O)c(C(=O)c2cnn(C(=O)c3cccc(N(C)C)c3)c2)c1,·,30*,·,·,i,·
Cc1cc(C(F)(F)F)nn1Cc1n[nH]c(=S)n1-c1cccc(Cl)c1,i,0,i,84*,i,i
Cc1nn(CCc2nn[nH]n2)c2nc(C(F)(F)F)cc(C(F)(F)F)c12,i,6,i,-2,i,i
O=C(c1ccc(CS(=O)(=O)c2ccc(Br)cc2)o1)N1CCN(c2ccccn2)CC1,i,5,i,3,-7.8*,i
CC(C)(C)C(=O)NC(Nc1cccc2cccnc12)C(Cl)(Cl)Cl (stereo not drawn),i,6,i,76*,i,i
CCOc1ccc(CCNS(=O)(=O)c2c(C)nc3scc(C)n3c2=O)cc1OCC,i,2,i,28,i,i
C/C(=N/NS(=O)(=O)c1ccc(Cl)cc1)c1cccc(O)c1,i,3,i,21,i,i
O=C1CC2(CCCC2)C(=O)N1c1ccc(S(=O)(=O)NCC2CC2)cc1Cl,i,-1,i,3,i,i
Cc1ccc2nc(Cl)c(CN(Cc3cccs3)C(=O)C3CC3)cc2c1,i,-1,i,-10,i,i
CN(C)c1ccc(Nc2nc(-c3cccnc3)cs2)cc1,i,-6,i,81*,i,i
Cn1c(SCC(=O)NCc2ccc3c(c2)OCO3)ncc(C(=O)Nc2ccc(F)cc2)c1=O,i,3,i,·,i,i
CS(=O)(=O)N(Cc1ccco1)Cc1ccccc1Cl,i,?,i,18,i,i

# Compound activity: PubChem BioAssay, several laboratories
